Test results from PubChem BioAssay AID1159580 (chemical genetic matrix, 2015).
Several values for one entry are separate records, joined by “and”; a condition that tells them apart may be missing. Equal entries are not always repeated. About 2,000 (36%) of roughly 5,500 compounds were called active. Inconclusive results (about 18%) are left out. Cut-off read from the data, not from the text of the source: active = normalized growth mostly below about 0.91 (no sharp cut-off); inconclusive = no clear call, values can overlap the other calls; inactive = mostly above about 0.92. The list shows a part of the results.

Test: chemical genetic growth profiling, strain panel (AID 1159580);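 note: tested at 20 µM; growth read once vehicle control cultures reached saturation at 30 °C; 1 = growth at the plate median or of vehicle wells; lower values mean less growth of the strain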
Settings: S. cerevisiae deletion strains, growth OD

Measured: normalized growth

C[C@@H](CO)NC(=O)C1C=C2c3cccc4[nH]cc(c34)C[C@H]2N(C)C1 (stereo partly specified)
inactive: locus YAL013W, strain DEP1, stronger effect = lower value 1.02 | locus YAL021C, strain ccr4, stronger effect = lower value 1.01 | locus YAL026C, strain drs2, stronger effect = lower value 0.989 | locus YAL030W, strain snc1, stronger effect = lower value 1.03 | locus YBL061C, strain skt5, stronger effect = lower value 1.02 | locus YBR009C, strain hhf1, stronger effect = lower value 0.979 | locus YBR021W, strain FUR4, stronger effect = lower value 0.963 | locus YBR023C, strain chs3, stronger effect = lower value 1.01 | locus YBR171W, strain sec66, stronger effect = lower value 1.02 | locus YBR229C, strain ROT2, stronger effect = lower value 0.997 | locus YBR231C, strain swc5, stronger effect = lower value 1.02 | locus YBR279W, strain paf1, stronger effect = lower value 1 | locus YCL011C, strain gbp2, stronger effect = lower value 0.991 | locus YCL016C, strain dcc1, stronger effect = lower value 0.955 | locus YCL029C, strain bik1, stronger effect = lower value 0.986 | locus YCL069W, strain vba3, stronger effect = lower value 1.01 | locus YCR088W, strain abp1, stronger effect = lower value 1.01 | locus YDL005C, strain med2, stronger effect = lower value 1.02 | locus YDL035C, strain GPR1, stronger effect = lower value 1.03 | locus YDL040C, strain nat1, stronger effect = lower value 1.01 | locus YDL074C, strain BRE1, stronger effect = lower value 1.08 | locus YDL101C, strain DUN1, stronger effect = lower value 0.996 | locus YDL134C, strain PPH21, stronger effect = lower value 0.995 | locus YDL185W, strain tfp1, stronger effect = lower value 0.983 | locus YDL192W, strain arf1, stronger effect = lower value 0.994 | locus YDR001C, strain nth1, stronger effect = lower value 1 | locus YDR069C, strain doa4, stronger effect = lower value 1.04 | locus YDR101C, strain arx1, stronger effect = lower value 0.997 | locus YDR137W, strain rgp1, stronger effect = lower value 0.984 | locus YDR150W, strain NUM1, stronger effect = lower value 0.987 | locus YDR159W, strain sac3, stronger effect = lower value 0.937 | locus YDR162C, strain NBP2, stronger effect = lower value 1.02 | locus YDR195W, strain ref2 1.01 | locus YDR297W, strain sur2, stronger effect = lower value 1.03 | locus YDR318W, strain mcm21, stronger effect = lower value 0.994 | locus YDR334W, strain swr1, stronger effect = lower value 1 | locus YDR335W, strain msn5, stronger effect = lower value 1.01 | locus YDR388W, stronger effect = lower value 0.998 | locus YDR392W, strain spt3, stronger effect = lower value 0.942 | locus YDR502C, strain sam2, stronger effect = lower value 0.996 | locus YEL003W, strain gim4, stronger effect = lower value 1.03 | locus YEL037C, strain rad23, stronger effect = lower value 1.01 | locus YEL061C, strain CIN8 (second series), stronger effect = lower value 1 | locus YEL061C, strain CIN8, stronger effect = lower value 1.01 | locus YER015W, strain faa2, stronger effect = lower value 1.01 | locus YER016W, strain bim1, stronger effect = lower value 0.994 | locus YER110C, stronger effect = lower value 0.99 | locus YER111C, strain swi4, stronger effect = lower value 1 | locus YER155C, strain BEM2 (second series), stronger effect = lower value 1.08 | locus YER155C, strain BEM2, stronger effect = lower value 1 | locus YER167W, strain BCK2, stronger effect = lower value 0.99 | locus YFR010W, strain ubp6, stronger effect = lower value 1.01 | locus YGL078C, strain dbp3, stronger effect = lower value 0.995 | locus YGL086W, strain mad1, stronger effect = lower value 0.987 | locus YGL167C, strain pmr1, stronger effect = lower value 1.03 | locus YGL173C, strain kem1, stronger effect = lower value 1.04 | locus YGL227W, strain vid30, stronger effect = lower value 1.01 | locus YGL240W, strain doc1, stronger effect = lower value 1.04 | locus YGL248W, strain PDE1, stronger effect = lower value 0.993 | locus YGL253W, strain hxk2, stronger effect = lower value 0.985 | locus YGR078C, strain PAC10, stronger effect = lower value 1.03 | locus YGR135W, strain pre9, stronger effect = lower value 1.01 | locus YGR229C, strain SMI1, stronger effect = lower value 1.06 | locus YGR252W, strain gcn5, stronger effect = lower value 0.977 | locus YHR013C, strain ard1, stronger effect = lower value 1 | locus YHR027C, strain rpn1, stronger effect = lower value 1.01 | locus YHR030C, strain SLT2, stronger effect = lower value 0.991 and 1.04 | locus YHR079C, strain IRE1 (second series), stronger effect = lower value 0.991 | locus YHR079C, strain IRE1, stronger effect = lower value 1.04 | locus YHR094C, strain hxt1, stronger effect = lower value 0.991 | locus YHR129C, strain ARP1, stronger effect = lower value 0.999 | locus YHR142W, strain chs7, stronger effect = lower value 0.99 | locus YHR200W, strain rpn10, stronger effect = lower value 0.988 | locus YIL066C, strain RNR3, stronger effect = lower value 1 | locus YIL073C, strain SPO22, stronger effect = lower value 0.949 | locus YIL125W, strain kgd1, stronger effect = lower value 0.99 | locus YIR030C, strain dcg1, stronger effect = lower value 0.994 | locus YJL092W, strain hpr5, stronger effect = lower value 1.03 | locus YJL095W, strain BCK1 (second series), stronger effect = lower value 1.03 | locus YJL095W, strain BCK1, stronger effect = lower value 1.05 and 1.04 | locus YJL115W, strain asf1, stronger effect = lower value 1.01 | locus YJL129C, strain trk1, stronger effect = lower value 1.02 | locus YJL134W, strain LCB3, stronger effect = lower value 0.997 | locus YJL154C, strain vps35, stronger effect = lower value 1.01 | locus YJL164C, strain tpk1, stronger effect = lower value 0.989 | locus YJL166W, strain qcr8, stronger effect = lower value 1.03 | locus YJL168C, strain set2, stronger effect = lower value 0.998 | locus YJL187C, strain SWE1 (second series), stronger effect = lower value 1 | locus YJL187C, strain SWE1, stronger effect = lower value 1.02 | locus YJR043C, strain POL32, stronger effect = lower value 0.995 | locus YJR066W, strain TOR1, stronger effect = lower value 1.01
